# Results taken from the supplement of paper PMC8728848.
# The entries come from a sample that favours the strongest signals as a whole.
# Columns and labels:
# Experiment in all cases: glycan array binding signal (z-score within array); higher = stronger binding
# Settings in all cases: glycan notation: IUPAC condensed, linker removed
# [1] = molecular target: Fuc(a1-2)Gal(b1-3)GalNAc(a1-3)[Fuc(a1-2)]Gal(b1-4)GlcNAc
# In short: (§1)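 Negative Z-scores can be read as non-binding. The Z-score is calculated within each array and then averaged across arrays of one protein sequence at different concentrations or buffers and across linkers. Arrays, 3228 in all, were curated from the Consortium for Functional Glycomics database and kept only where the protein sequence was available.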
# [2] = molecular target: Fuc(a1-2)Gal(b1-3)GalNAc(b1-3)Gal
# In short: as §1
# [3] = molecular target: Fuc(a1-2)Gal(b1-3)GlcNAc(b1-3)Gal(b1-4)Glc
# In short: as §1
# [4] = molecular target: Fuc(a1-2)Gal(b1-3)GlcNAc(b1-3)[Neu5Ac(a2-6)Gal(b1-4)GlcNAc(b1-6)]Gal(b1-4)Glc
# In short: as §1
# [5] = molecular target: Fuc(a1-2)Gal(b1-4)[Fuc(a1-3)]GlcNAc(b1-2)Man(a1-3)[Fuc(a1-2)Gal(b1-4)[Fuc(a1-3)]GlcNAc(b1-2)Man(a1-6)]Man(b1-4)GlcNAc(b1-4)GlcNAc
# In short: as §1
# [6] = molecular target: Fuc(a1-2)Gal(b1-4)[Fuc(a1-3)]GlcNAc(b1-3)GalNAc
# In short: as §1
# [7] = molecular target: Fuc(a1-2)[GalNAc(a1-3)]Gal(b1-3)GlcNAc(b1-2)Man(a1-3)[Fuc(a1-2)[GalNAc(a1-3)]Gal(b1-3)GlcNAc(b1-2)Man(a1-6)]Man(b1-4)GlcNAc(b1-4)GlcNAc
# In short: as §1
# [8] = molecular target: Fuc(a1-2)[GalNAc(a1-3)]Gal(b1-3)GlcNAc(b1-2)Man(a1-3)[Fuc(a1-2)[GalNAc(a1-3)]Gal(b1-3)GlcNAc(b1-2)Man(a1-6)]Man(b1-4)GlcNAc(b1-4)[Fuc(a1-6)]GlcNAc
# In short: as §1
# [9] = molecular target: Fuc(a1-2)[GalNAc(a1-3)]Gal(b1-4)GlcNAc(b1-3)Gal(b1-4)GlcNAc
# In short: as §1
# [10] = molecular target: Fuc(a1-3)[Gal(b1-4)]GlcNAc(b1-6)GalNAc
# In short: as §1
# [11] = molecular target: Gal(a1-4)Gal(b1-3)GlcNAc(b1-2)Man(a1-3)[Gal(a1-4)Gal(b1-3)GlcNAc(b1-2)Man(a1-6)]Man(b1-4)GlcNAc(b1-4)GlcNAc
# In short: as §1
# Gal(a1-4)Gal(b1-4)Glc = molecular target: Gal(a1-4)Gal(b1-4)Glc
# In short: as §1
# Gal(b1-3)Gal(b1-4)GlcNAc = molecular target: Gal(b1-3)Gal(b1-4)GlcNAc
# In short: as §1
# Gal(b1-3)GalNAc = molecular target: Gal(b1-3)GalNAc
# In short: as §1
# [12] = molecular target: Gal(b1-3)[Fuc(a1-4)]GlcNAc(b1-2)Man(a1-3)[Gal(b1-3)[Fuc(a1-4)]GlcNAc(b1-2)Man(a1-6)]Man(b1-4)GlcNAc(b1-4)GlcNAc
# In short: as §1
# [13] = molecular target: Gal(b1-3)[Fuc(a1-4)]GlcNAc(b1-3)Gal(b1-4)GlcNAc
# In short: as §1
# [14] = molecular target: Gal(b1-4)GlcNAc(b1-2)Man(a1-3)[Man(a1-6)]Man(b1-4)GlcNAc(b1-4)GlcNAc
# In short: as §1
# Gal3S(b1-4)Glc6S = molecular target: Gal3S(b1-4)Glc6S
# In short: as §1
# GalNAc(b1-3)Gal = molecular target: GalNAc(b1-3)Gal
# In short: as §1
# [15] = molecular target: GalNAc(b1-4)GlcNAc(b1-2)Man(a1-3)[GalNAc(b1-4)GlcNAc(b1-2)Man(a1-6)]Man(b1-4)GlcNAc(b1-4)GlcNAc
# In short: as §1
# [16] = molecular target: GlcNAc(a1-4)Gal(b1-4)GlcNAc(b1-3)Gal(b1-4)GlcNAc
# In short: as §1
# [17] = molecular target: GlcNAc(b1-2)[GlcNAc(b1-6)]Man(a1-6)[GlcNAc(b1-2)Man(a1-3)]Man(b1-4)GlcNAc(b1-4)GlcNAc
# In short: as §1
# [18] = molecular target: GlcNAc(b1-3)[GlcNAc(b1-6)]GalNAc
# In short: as §1
# [19] = molecular target: Kdn(a2-3)Gal(b1-4)[Fuc(a1-3)]GlcNAc
# In short: as §1
# Kdn(a2-6)Gal(b1-4)GlcNAc = molecular target: Kdn(a2-6)Gal(b1-4)GlcNAc
# In short: as §1
# [20] = molecular target: Man(a1-2)Man(a1-2)Man(a1-3)Man
# In short: as §1
# [21] = molecular target: Man(a1-2)Man(a1-2)Man(a1-6)[Man(a1-3)]Man
# In short: as §1
# [22] = molecular target: Man(a1-2)Man(a1-3)[Man(a1-2)Man(a1-6)]Man(a1-6)[Man(a1-2)Man(a1-2)Man(a1-3)]Man
# In short: as §1
# [23] = molecular target: Neu5Ac(a2-3)Gal(b1-3)GlcNAc(b1-3)GalNAc
# In short: as §1
# [24] = molecular target: Neu5Ac(a2-3)Gal(b1-3)[Neu5Ac(a2-6)]GalNAc
# In short: as §1
# [25] = molecular target: Neu5Ac(a2-3)Gal(b1-4)GlcNAc(b1-3)Gal
# In short: as §1
# [26] = molecular target: Neu5Ac(a2-3)Gal(b1-4)[Fuc(a1-3)]GlcNAc(b1-3)Gal(b1-4)GlcNAc
# In short: as §1
# [27] = molecular target: Neu5Ac(a2-3)Gal(b1-4)[Fuc(a1-3)]GlcNAc(b1-3)Gal(b1-4)[Fuc(a1-3)]GlcNAc(b1-3)Gal(b1-4)[Fuc(a1-3)]GlcNAc
# In short: as §1
# [28] = molecular target: Neu5Ac(a2-3)Gal6S(b1-4)GlcNAc
# In short: as §1
# [29] = molecular target: Neu5Ac(a2-3)[Neu5Ac(a2-6)]GalNAc
# In short: as §1
# [30] = molecular target: Neu5Ac(a2-6)Gal(b1-4)GlcNAc(b1-2)Man(a1-6)[Man(a1-3)]Man(b1-4)GlcNAc(b1-4)GlcNAc
# In short: as §1
# [31] = molecular target: Neu5Ac(a2-8)Neu5Ac(a2-8)Neu5Ac(a2-3)Gal(b1-4)Glc
# In short: as §1
# [32] = molecular target: Neu5Ac9Ac(a2-3)Gal(b1-3)GlcNAc
# In short: as §1
binder,measurement,setting,value
"3FTT (Staphylococcus aureus), Q5HCZ5 (protein) MTEKEKMLAEKWYDANFDQYLINERARAKDICFELNHTRPSATNKRKELIDQLFQTTTDNVSISIPFDTDYGWNVKLGKNVYVNTNCYFMDGGQITIGDNVFIGPNCGFYTATHPLNFHHRNEGFEKAGPIHIGSNTWFGGHVAVLPGVTIGEGSVIGAGSVVTKDIPPHSLAVGNPCKVVRKIDNDLPSETLNDETIK",glycan array binding signal (z-score),[1],-0.281
same,glycan array binding signal (z-score),[2],1.06
same,glycan array binding signal (z-score),[3],-0.165
same,glycan array binding signal (z-score),[4],-0.004
same,glycan array binding signal (z-score),[5],0.815
same,glycan array binding signal (z-score),[6],1.26
same,glycan array binding signal (z-score),[7],0.032
same,glycan array binding signal (z-score),[8],0.227
same,glycan array binding signal (z-score),[9],-0.09
same,glycan array binding signal (z-score),[10],0.714
same,glycan array binding signal (z-score),[11],-0.237
same,glycan array binding signal (z-score),Gal(a1-4)Gal(b1-4)Glc,-0.171
same,glycan array binding signal (z-score),Gal(b1-3)Gal(b1-4)GlcNAc,0.256
same,glycan array binding signal (z-score),Gal(b1-3)GalNAc,-0.105
same,glycan array binding signal (z-score),[12],19.9
same,glycan array binding signal (z-score),[13],-0.017
same,glycan array binding signal (z-score),[14],-0.261
same,glycan array binding signal (z-score),Gal3S(b1-4)Glc6S,0.798
same,glycan array binding signal (z-score),GalNAc(b1-3)Gal,-0.332
same,glycan array binding signal (z-score),[15],5.95
same,glycan array binding signal (z-score),[16],0.607
same,glycan array binding signal (z-score),[17],-0.134
same,glycan array binding signal (z-score),[18],-0.288
same,glycan array binding signal (z-score),[19],0.16
same,glycan array binding signal (z-score),Kdn(a2-6)Gal(b1-4)GlcNAc,-0.292
same,glycan array binding signal (z-score),[20],-0.082
same,glycan array binding signal (z-score),[21],-0.073
same,glycan array binding signal (z-score),[22],-0.089
same,glycan array binding signal (z-score),[23],-0.066
same,glycan array binding signal (z-score),[24],-0.057
same,glycan array binding signal (z-score),[25],0.012
same,glycan array binding signal (z-score),[26],0.162
same,glycan array binding signal (z-score),[27],-0.195
same,glycan array binding signal (z-score),[28],0.037
same,glycan array binding signal (z-score),[29],0.223
same,glycan array binding signal (z-score),[30],-0.226
same,glycan array binding signal (z-score),[31],0.056
same,glycan array binding signal (z-score),[32],-0.153
